# Laboratory results taken from PubChem BioAssay (Tox21).
# Where “and” joins values, the source holds several entries; their conditions need not be identical. Equal values may be shown once. Inconclusive results are not listed. Entries that show only a call come without a potency. Some structures have more than one record in an assay (separate samples or runs), and their calls can disagree. Calls of active or inactive are those of the source. Calls come from the whole dose curve; as a rule, active = well fitted curve in the direction sought with a large enough effect in the repeat runs; inconclusive = weak or mixed curves; inactive = no such curve, though single readings can be large; an effect the other way counts as inactive or inconclusive.
# Tests used:
# [1] = Caspase-3/7 induction in CHO-K1 cells by small molecules, qHTS cell viability counter screen (AID 1346979); note: nearly all actives have a fitted effect of over 35% in size; note: potency is the fitted concentration of half-maximal effect
# Summary of the method: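 To flag cytotoxic compounds, treated CHO-K1 wild-type cells were given CellTiter-Fluor at 16hr and read fluorescently after 1hr at 37C; the caspase-3/7 luminescence was measured in these same wells.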
# [2] = Caspase-3/7 induction in CHO-K1 cells by small molecules, qHTS assay (AID 1346980); note: nearly all actives have a fitted effect of over 15% in size
# Summary of the method: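 Wild-type cells were seeded at 1,500 per well and settled 5 hr at 37 C, 5% CO2, then exposed to DMSO-dissolved compounds for 17 hr. Caspase-Glo 3/7 reagent was added, and luminescence was read after 30min at room temperature.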
# [3] = Caspase-3/7 induction in HepG2 cells by small molecules, qHTS cell viability counter screen (AID 1346981); note: nearly all actives have a fitted effect of over 30% in size; note: potency is the fitted concentration of half-maximal effect; for activity change, negative = cytotoxicity: series mostly up to about 92 µM
# Summary of the method: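 The parent HepG2 line is plated at 2,000 cells per well and rested 5 hr before compound pinning from DMSO stocks. Following a 16-hr treatment at 37 C, a fluorogenic live-cell substrate (CellTiter-Fluor) reports viability after 1 hr.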
# [4] = target: Nuclear receptor subfamily 1 group I member 2 (Homo sapiens) (UniProt O75469); assay: Human pregnane X receptor (PXR) small molecule agonists, qHTS assay (AID 1346982); note: nearly all actives have a fitted effect of over 35% in size; note: potency is the fitted concentration of half-maximal effect
# Nuclear receptor subfamily 1 group I member 2 (Homo sapiens), sequence (O75469 whole entry, looked up): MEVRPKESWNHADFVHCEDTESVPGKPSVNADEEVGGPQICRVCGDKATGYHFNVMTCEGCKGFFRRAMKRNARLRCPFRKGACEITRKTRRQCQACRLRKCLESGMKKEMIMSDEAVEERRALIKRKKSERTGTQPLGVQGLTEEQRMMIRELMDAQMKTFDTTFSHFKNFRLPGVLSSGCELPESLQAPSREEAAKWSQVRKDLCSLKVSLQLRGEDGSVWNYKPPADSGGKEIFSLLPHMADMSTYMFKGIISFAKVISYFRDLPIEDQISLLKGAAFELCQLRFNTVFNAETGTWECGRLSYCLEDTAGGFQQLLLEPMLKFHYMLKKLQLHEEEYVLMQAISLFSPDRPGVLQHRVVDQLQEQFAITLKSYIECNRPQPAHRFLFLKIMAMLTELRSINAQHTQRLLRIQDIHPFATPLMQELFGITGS
# Summary of the method: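 After plating in 5% charcoal-stripped FBS and a 5 hr rest, PXR-Luc HepG2 cells received compounds in DMSO. Following 24 hr at 37 C, ONE-Glo was added and light output read.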
# [5] = target: Cytochrome P450 2C19 (Homo sapiens) (UniProt P33261); assay: Cytochrome P450 Family 2 Subfamily C Member 19 (CYP2C19) small molecule antagonists: luciferase reporter qHTS assay (AID 1671197); note: nearly all actives have a fitted effect of over 65% in size; note: potency is the fitted concentration of half-maximal effect; for activity change, negative = inhibition: series mostly up to about 120 µM
# Cytochrome P450 2C19 (Homo sapiens), sequence (P33261 whole entry, looked up): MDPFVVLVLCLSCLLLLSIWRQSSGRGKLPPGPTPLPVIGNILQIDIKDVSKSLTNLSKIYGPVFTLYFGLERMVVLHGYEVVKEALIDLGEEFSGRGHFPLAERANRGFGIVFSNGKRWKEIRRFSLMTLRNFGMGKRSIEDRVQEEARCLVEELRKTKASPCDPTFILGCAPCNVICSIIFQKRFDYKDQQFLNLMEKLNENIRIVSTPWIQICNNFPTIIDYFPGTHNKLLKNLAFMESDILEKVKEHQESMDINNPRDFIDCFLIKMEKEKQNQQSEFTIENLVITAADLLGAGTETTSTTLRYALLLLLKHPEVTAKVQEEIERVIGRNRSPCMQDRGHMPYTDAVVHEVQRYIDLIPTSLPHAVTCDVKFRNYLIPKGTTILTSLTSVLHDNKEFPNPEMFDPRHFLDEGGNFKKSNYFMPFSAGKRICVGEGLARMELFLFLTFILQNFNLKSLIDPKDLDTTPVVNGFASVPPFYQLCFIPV
# Summary of the method: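 P450-Glo CYP2C19 system: enzyme-substrate mix with compound 10 min at room temperature, then NADPH regeneration solution, 1 h at 37C. Proluciferin-to-luciferin conversion detected by luminescence after 20 min with detection reagent; ketoconazole as positive control.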
# [6] = target: Cytochrome P450 2C9 (Homo sapiens) (UniProt P11712); assay: Cytochrome P450 Family 2 Subfamily C Member 9 (CYP2C9) small molecule antagonists: luciferase reporter qHTS assay (AID 1671198); note: nearly all actives have a fitted effect of over 50% in size; note: potency is the fitted concentration of half-maximal effect; for activity change, negative = inhibition: series mostly up to about 120 µM
# Cytochrome P450 2C9 (Homo sapiens), sequence (P11712 whole entry, looked up): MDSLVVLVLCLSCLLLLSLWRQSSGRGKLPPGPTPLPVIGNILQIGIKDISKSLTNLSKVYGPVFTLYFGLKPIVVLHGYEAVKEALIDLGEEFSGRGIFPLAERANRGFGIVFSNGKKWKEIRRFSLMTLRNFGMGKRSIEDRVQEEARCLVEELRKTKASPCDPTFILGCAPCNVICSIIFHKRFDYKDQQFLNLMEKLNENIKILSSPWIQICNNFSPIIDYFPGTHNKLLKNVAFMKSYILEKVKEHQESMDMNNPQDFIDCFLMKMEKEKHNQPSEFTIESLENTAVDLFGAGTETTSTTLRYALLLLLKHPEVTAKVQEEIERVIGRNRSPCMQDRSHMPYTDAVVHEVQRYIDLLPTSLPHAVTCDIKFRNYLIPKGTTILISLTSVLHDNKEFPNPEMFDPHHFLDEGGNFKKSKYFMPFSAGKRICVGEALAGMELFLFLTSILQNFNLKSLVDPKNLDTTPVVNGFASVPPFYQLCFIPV
# Summary of the method: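 CYP2C9 activity was measured with a P450-Glo proluciferin substrate. Enzyme–substrate mix was held with compound for 10 min at room temperature, then NADPH regeneration solution was added for 1 h at 37C. Luciferin product was read as luminescence.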
# [7] = target: Cytochrome P450 2D6 (Homo sapiens) (UniProt P10635); assay: Cytochrome P450 Family 2 Subfamily D Member 6 (CYP2D6) small molecule antagonists: luciferase reporter qHTS assay (AID 1671196); note: series mostly up to about 120 µM; nearly all actives have a fitted effect of over 50% in size
# Cytochrome P450 2D6 (Homo sapiens), sequence (P10635 whole entry, looked up): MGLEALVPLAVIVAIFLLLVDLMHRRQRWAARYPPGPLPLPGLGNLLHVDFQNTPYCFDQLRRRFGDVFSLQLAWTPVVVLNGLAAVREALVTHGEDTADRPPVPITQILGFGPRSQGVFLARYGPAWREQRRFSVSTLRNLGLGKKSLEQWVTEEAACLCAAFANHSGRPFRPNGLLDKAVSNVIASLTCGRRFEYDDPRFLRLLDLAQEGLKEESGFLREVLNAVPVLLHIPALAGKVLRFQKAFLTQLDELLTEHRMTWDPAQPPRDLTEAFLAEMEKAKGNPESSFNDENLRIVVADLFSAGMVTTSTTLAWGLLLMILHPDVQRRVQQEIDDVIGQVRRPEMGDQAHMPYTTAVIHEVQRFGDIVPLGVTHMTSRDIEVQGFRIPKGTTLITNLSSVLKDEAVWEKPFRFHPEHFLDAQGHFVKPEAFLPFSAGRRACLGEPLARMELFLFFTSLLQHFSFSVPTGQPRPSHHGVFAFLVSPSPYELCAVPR
# Summary of the method: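 Quantitative HTS of Tox21 chemicals against CYP2D6 using a luminescent proluciferin substrate. After NADPH addition, 1 h room-temperature reaction; luminescence recorded 20 min post detection reagent.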
smiles,measurement,setting,value
C=CC(=O)Nc1cc2c(Nc3ccc(F)c(Cl)c3)ncnc2cc1OCCCN1CCOCC1,Potency,[1],5.96 µM (active)
same,Potency,[2],inactive
same,Potency,[3],5.96 µM (active)
same,Potency,[4],10.6 µM (active)
same,Potency,[5],inactive
Oc1ccccc1O,Potency,[1],27.6 µM (active) and 21.7 µM (active)
same,Potency,[2],inactive
same,Potency,[3],inactive
same,Potency,[4],22 µM (active) and inactive
same,Potency,[5],80.6 µM (active) and inactive
same,Potency,[6],inactive
CCCCCCCC,Potency,[1],inactive
same,Potency,[2],inactive
same,Potency,[3],inactive
same,Potency,[4],inactive
same,Potency,[5],inactive
same,Potency,[6],inactive
CCN(CC)c1ccc2c(-c3ccc(S(=O)(=O)O)cc3S(=O)(=O)[O-])c3ccc(=[N+](CC)CC)cc-3oc2c1,Potency,[1],6.31 µM (active)
same,Potency,[2],inactive
same,Potency,[3],8.91 µM (active)
same,Potency,[4],inactive
same,Potency,[5],92.2 µM (active)
same,Potency,[6],16.4 µM (active)
CC(C)(C)NSc1nc2ccccc2s1,Potency,[1],inactive
same,Potency,[2],inactive
same,Potency,[3],inactive
same,Potency,[4],49.4 µM (active)
same,Potency,[5],32.2 µM (active)
same,Potency,[6],16.2 µM (active)
C=CCn1c(=O)n(CC=C)c(=O)n(CC=C)c1=O,Potency,[1],inactive
same,Potency,[2],inactive
same,Potency,[3],inactive
same,Potency,[4],inactive
same,Potency,[5],1.12 µM (active)
c1cnccn1,Potency,[1],inactive
same,Potency,[2],inactive
same,Potency,[3],inactive
same,Potency,[4],inactive
same,Potency,[5],inactive
same,Potency,[6],inactive
[Cu+],Potency,[1],inactive
same,Potency,[2],inactive
same,Potency,[3],inactive
same,Potency,[4],inactive
same,Potency,[5],2.24 µM (active)
same,Potency,[6],11.2 µM (active)
CCCCOC(=O)CO,Potency,[1],inactive
same,Potency,[2],inactive
same,Potency,[3],inactive
same,Potency,[4],inactive
same,Potency,[5],inactive
same,Potency,[6],inactive
CCC(C)n1ncn(-c2ccc(N3CCN(c4ccc(OC[C@H]5CO[C@](Cn6cncn6)(c6ccc(Cl)cc6Cl)O5)cc4)CC3)cc2)c1=O (stereo partly drawn),Potency,[1],5.96 µM (active)
same,Potency,[2],inactive
same,Potency,[3],inactive
same,Potency,[4],2.98 µM (active)
same,Potency,[7],inactive
same,Potency,[6],13.8 µM (active)
Cc1cccc2cccnc12,Potency,[1],inactive
same,Potency,[2],inactive
same,Potency,[3],inactive
same,Potency,[4],inactive
same,Potency,[5],70.5 µM (active)
same,Potency,[6],inactive
FC(F)(F)c1cccc(Cl)c1,Potency,[1],inactive
same,Potency,[2],inactive
same,Potency,[3],inactive
same,Potency,[4],inactive
same,Potency,[5],69.7 µM (active)
C[C@H]1NCc2cc(-c3ccc4c(=O)c(C(=O)O)cn(C5CC5)c4c3OC(F)F)ccc21,"activity change, negative = cytotoxicity",[1],0.359% [at 19 µM] (inactive)
same,caspase-3/7 activation,[2],0.0016% [at 19 µM] (inactive)
same,"activity change, negative = cytotoxicity",[3],-1.4% [at 19 µM] (inactive)
same,activation,[4],-6.61% [at 19 µM] (inactive)
same,"activity change, negative = inhibition",[5],-6.59% [at 23.6 µM] (inactive)
same,"activity change, negative = inhibition",[6],0.717% [at 23.6 µM] (inactive)
Cc1c2ccccc2c(C)c2c1ccc1ccccc12,Potency,[1],61.1 µM (active)
same,Potency,[2],inactive
same,Potency,[3],inactive and 61.1 µM (active)
same,Potency,[4],30.3 µM (active) and 17.2 µM (active)
same,Potency,[5],4.98 µM (active) and 3.99 µM (active)
same,Potency,[6],22.2 µM (active) and 25.2 µM (active)
O=C1c2ccccc2C(=O)N1SC1CCCCC1,Potency,[1],54.4 µM (active) and 43.3 µM (active)
same,Potency,[2],inactive
same,Potency,[3],inactive
same,Potency,[4],inactive
same,Potency,[5],25.2 µM (active) and 39.9 µM (active)
same,Potency,[6],3.99 µM (active) and 7.1 µM (active)
CCCCCCOC(=O)C(C)CC (stereo not drawn),Potency,[1],inactive
same,Potency,[2],inactive
same,Potency,[3],inactive
same,Potency,[4],inactive
same,Potency,[5],inactive
same,Potency,[6],inactive
CNc1ccc([N+](=O)[O-])cc1,Potency,[1],48.7 µM (active)
same,Potency,[2],inactive
same,Potency,[3],30.7 µM (active)
same,Potency,[4],54.6 µM (active)
same,Potency,[5],35.7 µM (active)
CC(C)OC(=O)C(O)(CC(=O)O)CC(=O)O,Potency,[1],inactive
same,Potency,[2],inactive
same,Potency,[3],inactive
same,Potency,[4],48.6 µM (active)
same,Potency,[5],35.6 µM (active)
same,Potency,[6],35.6 µM (active)
Cc1ccc(C)cc1,Potency,[1],inactive
same,Potency,[2],inactive
same,Potency,[3],inactive
same,Potency,[4],inactive
same,Potency,[7],inactive
same,Potency,[6],inactive
OC[C@H]1O[C@H](O[C@H]2O[C@H](CO)[C@@H](O)[C@H](O)[C@H]2O)[C@H](O)[C@@H](O)[C@@H]1O,Potency,[1],inactive
same,Potency,[2],inactive
same,Potency,[3],inactive
same,Potency,[4],inactive
same,Potency,[5],inactive
same,Potency,[6],inactive
CC1(C)CCC[C@]2(C)[C@H]3CC(=O)O[C@]3(C)CC[C@@H]12,Potency,[1],inactive
same,Potency,[2],inactive
same,Potency,[3],inactive
same,Potency,[4],30.6 µM (active)
same,Potency,[5],39.9 µM (active)
same,Potency,[6],39.9 µM (active)
CCCC[P+](C)(CCCC)CCCC,Potency,[1],inactive
same,Potency,[2],inactive
same,Potency,[3],inactive
same,Potency,[4],61.9 µM (active)
same,Potency,[5],inactive
same,Potency,[6],inactive
